Source: PubChem BioAssay (NCI)
The panel holds about 83,000 compounds, 20% with a hit somewhere; the sample as a whole holds those more often.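 The endpoint reported here, percent growth, reads 100 for growth as untreated, 0 for no net growth and -100 for all cells dead.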 Unmarked numbers belong to inactive results. Active and inactive are the calls of the source.

test system: OVCAR-3 ovarian; assay: NCI-60 one-dose screen, 48 h (100 = growth as untreated, 0 = no growth, -100 = all killed); conditions: 10 µM
Method: Growth inhibition of the OVCAR-3 human tumor cell line is measured as a screen for anti-cancer activity. Cells are grown in 96 well plates and exposed to the test compound for 48 hours. Compounds are tested at a single concentration, which is 10^-5 M for most compounds. The reported endpoint is percent growth (GI% or GIPRCNT), where numbers from 0 - 100% represent growth inhibition, and numbers from -100% - 0 represent cell death. For example, a value of 40 represents 60% growth inhibition. A value of 0 means no net growth occurred over the course of the experiment. A value of -40 indicates 40% of cells at the beginning of the experiment died by the end of the experiment. A value of -100 means all cells are dead at the end of the experiment.
NCI-60 Human Tumor Cell Lines Screen was performed using the standard one-dose NCI protocol, which is described in more detail at https://dtp.cancer.gov/discovery_development/nci-60/default.htm.
Compounds with GIPRCNT values below 10 were considered active. Activity score was based on GIPRCNT using the following formula: […]
Score is 0 for GIPRCNT values of 100 or above, 50 for GIPRCNT values of 0, and 100 for GIPRCNT values of -100.

| Compound | growth |
| --- | --- |
| Nc1nnc(-c2c[nH]c3ncccc23)c(-c2c[nH]c3ccc(Br)cc23)n1 | 52.6% |
| CN1CCN(c2ccc(Nc3nc(NCCCNC(=O)c4ccc(F)cc4)c4sccc4n3)cc2)CC1 | 61.6% |
| O=C(CNc1nc(-c2ccccc2)cs1)Nc1ccc(Cl)cc1[N+](=O)[O-] | -31.9% (active) |
| O=C(NCCCCCCCCCC[P+](c1ccccc1)(c1ccccc1)c1ccccc1)c1ccc(-n2nc(-c3ccccc3O)nc2-c2ccccc2O)cc1 | -14.1% (active) |
| CC(=O)NNc1ccc2nnc(-c3ccc(Br)cc3)n2n1 | 104% |
| Cc1ccc(-c2cc(C(=O)N=Nc3c(O)[nH]c4ccccc34)c3ccccc3n2)cc1 | -65.7% (active) |
| CCCCCc1ccc(S(=O)(=O)N(C(C)=O)c2cc(-c3csc(N(C)C(C)=O)n3)ccc2N2CCN(C)CC2)cc1 | 44.7% |
| CN1C/C(=C\c2ccc(O)cc2O)c2[o+]c3cc(O)ccc3cc2C1 | -8.86% (active) |
| O=C1Nc2ccc(Cl)cc2/C1=C/c1cccc(OCc2ccccc2)c1 | 8.28% (active) |
| COc1ccc(-c2nc(S(=O)(=O)c3ccccc3)c(S(C)(=O)=O)o2)cc1 | -81.8% (active) |
| O=C(CSc1nnc(-c2c[nH]c3ccccc23)n1-c1ccccc1)Nc1ccc(C(=O)/C=C/c2cccc([N+](=O)[O-])c2)cc1 | 103% |
| CC1=C(C(=O)OC(C)C)C(c2ccc(O)cc2)NC(=S)N1 (stereo not given) | 105% |
| COc1ccc2[nH]c(=O)c(CSc3ccc(Nc4nccc(-c5ccc(Cl)cc5)n4)cc3)cc2c1 | 116% |
| CC1(C)CC[C@]2(C(=O)NCCCNCCCCNCCCN)CC[C@]3(C)C(=CC[C@@H]4[C@@]5(C)Cc6c([nH]c7ccccc67)C(C)(C)[C@@H]5CC[C@]43C)[C@H]2C1 | 118% |
| Cc1ccc(-c2nc3ccc(C(=O)N=Nc4c(O)[nH]c5ccc(Br)cc45)cc3[nH]2)cc1 | 49.4% |
| CN1CCN(Cc2ccc(NC(=O)c3cncc(C#Cc4cnc5ccc(N[C@@H]6CCOC6)nn45)c3)cc2C(F)(F)F)CC1 | -90.3% (active) |
| COc1ccc2[nH]c(O)c(N=NC(=O)c3cc(-c4ccc(C)cc4)nc4ccccc34)c2c1 | 98.3% |
| CCOC(=O)C(Cc1ccccc1)N1C(=O)/C(=C/N2N=C(c3ccc(OC)cc3)CC2c2ccc3ccccc3c2)SC1=S (stereo not given) | 15.1% |
| COc1cc2c(c(OC)c1OC)C(=O)CC(c1cccc(NC(=O)c3cccc(N)c3)c1)O2 (stereo not given) | 80.9% |
| O=C(c1ccc(Cl)cc1)C1[C@H](c2ccccc2Br)[C@@H](c2ccccc2)NC12C(=O)Nc1ccc(Br)cc12 (stereo not given in full) | -8.88% (active) |

| Compound | growth |
| --- | --- |
| COc1ccc(C2NC(=S)NC(C)=C2C(=O)OC(C)C)cc1OC (stereo not given) | 113% |
| O=C(Cn1cc(CSc2nnc3oc4ccccc4n23)nn1)Nc1ccc(Br)cc1 | 87% |
| O=C(Nc1cccc(C(F)(F)F)c1)c1cncc(C#Cc2cnc3ccc(N4CCOCC4)nn23)c1 | -23.6% (active) |
| CC(=O)NCC1=C(C)C=C2C(=O)[C@](C)(O)C3(CC3)C(C)=C21 | -19.9% (active) |
| N#Cc1c(NC(=O)c2ccc(C(F)(F)F)cc2)sc2c1CCC(=O)C2 | -92.9% (active) |
| COc1cc(/C=C/C(=O)c2cc(OC)c(OC)c(OC)c2)ccc1Oc1nc(Nc2ccc(F)cc2)nc(N(C)C)n1 | 12.1% |
| O=C(Nc1nc2ccc([N+](=O)[O-])cc2s1)Nc1ccccc1I | 14.4% |
| CCCCSc1nc(Nc2ccc(/C(C)=N/NC(N)=S)cc2)c(C#N)c(-c2ccccc2)n1 | 13.4% |
| CC[C@@]1(O)C(=O)OCc2c1cc1n(c2=O)Cc2c-1nc1cc(F)c(C)c3c1c2[C@@H](N)CC3 | -17.8% (active) |
| C/C(=C\CSc1ccccc1C(=O)O)CCCC(C)CCCC(C)CCCC(C)C (stereo not given) | 74.4% |
| CC(=O)OC[C@@]1(C)C2CC[C@]3(C)C(CC=C4C5CC(C)(C)CC[C@]5(C(=O)Nc5ccccc5)CC[C@]43C)[C@@]2(C)C[C@@H](OC(C)=O)[C@@H]1OC(C)=O (stereo not given in full) | 38.9% |
| Cc1ccc(C(=O)NCCCNc2nc(Nc3ccc(N4CCN(C)CC4)cc3)nc3ccsc23)cc1 | 31% |
| CC(=O)Nc1nc(-c2ccc(N3CCN(C)CC3)c(NS(=O)(=O)c3ccc(C(F)(F)F)cc3)c2)cs1 | -3.33% (active) |
| CC(=O)Nc1ccc(-n2cnc3cc(-c4ccc(O)cc4)ccc32)cc1F | 6.74% (active) |
| Nc1nc(Nc2ccc(Cl)cc2)n(Cc2cccc(Br)c2)n1 | -35.3% (active) |
| COc1ccc2nc(Cl)c(-c3cc(-c4ccccc4)nc(=S)[nH]3)cc2c1 | 80.8% |
| O=C(CNc1nc(-c2ccccc2)cs1)Nc1ccccc1 | -12.1% (active) |
| COC(=O)CC1CC1C1Cc2c(nc(N(C)S(C)(=O)=O)nc2C(C)C)-c2ccc(F)cc21 (stereo not given) | 97.5% |
| CNCc1cccc2c1OCCCCCC[C@@](C)(O)CC1(CC1)S(=O)(=O)c1ccc(cc1)-c1cnc(N)c(n1)C(=O)N2 | -91.1% (active) |
| [2H]C([2H])([2H])Oc1ccc2ncc(C#Cc3cncc(C(=O)Nc4ccc(CN5CCN(C)CC5)c(C(F)(F)F)c4)c3)n2n1 | -78.8% (active) |
